Measured values taken from PubChem BioAssay (NCATS).
Inconclusive results are not listed. Values without a mark were called inactive. Calls follow the shape of the dose curve; as a rule, active = well fitted curve in the direction sought with a large enough effect; inconclusive = small, poorly fitted or top-dose-only effect, or another doubt; inactive = no such curve, though single readings can be large; an effect the other way counts as inactive or inconclusive. Numbered stars: 1 amine (or outer) side, 2 acyl side, 3 side chain; on linkers, the order of the positions; unused ones are H or OH. Bridge positions count the residues as written; N and C are the ends. Square brackets hold non-standard residues; d marks the D form. Peptide text beside a SMILES is read from it. I, II: the chains in the order shown. Actinocin(9to1) = Cc1c2oc3c(C)ccc(C(=O)[*:1])c3nc-2c(C(=O)[*:2])c(N)c1=O; NMeV = CN[C@H](C(=O)O)C(C)C; Sar = CNCC(=O)O

tested on: not listed separately; assay: qHTS to identify inhibitors of the type 1 interferon - major histocompatibility complex class I in skeletal muscle: primary screen against the NCATS Pharmaceutical Collection (AID 1347407); conditions: human skeletal muscle cells, IFN-b-induced MHC-I HiBiT luminescence, 24 h; series mostly up to 45.9 µM; activity change, negative = inhibition: at the top concentration;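 also: luminescence of HiBiT knocked into endogenous HLA-B as interferon-induced MHC class I level; % is scaled to controls: 0 for no effect and ±100 for the full control effect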
Method in brief: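 Luminescence from HiBiT-tagged endogenous HLA-B*08:01 served as the read-out of IFN-beta-induced MHC class I in CRISPR-engineered C25cl48 myoblasts. Cells received 4 ng/ml IFN-beta plus compound (high final 46 uM, […]) for 24 h.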

Structure (SMILES) | activity change, negative = inhibition
CN(C/C=C/c1ccccc1)Cc1cccc2ccccc12 | -15.8%
C[C@H](CCC(=O)O)[C@H]1CC[C@H]2[C@@H]3C(=O)C[C@@H]4CC(=O)CC[C@]4(C)[C@H]3CC(=O)[C@]12C | -1.9%
C=CCc1ccc(O)c(OC)c1 | -5.28%

target: Protein phosphatase 1D (Homo sapiens) (UniProt O15297); assay: RapidFire Mass Spectrometry qHTS Assay for Modulators of WT P53-Induced Phosphatase 1 (WIP1) (AID 1347424); conditions: WIP1 dephosphorylation of phosphopeptide, RapidFire MS; series mostly up to 63 µM; activity change, negative = inhibition: at the top concentration;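 also: amount of dephosphorylated VEPPL-S-QETFS peptide product formed by WIP1; plate controls were DMSO wells for no effect and GSK830371 inhibitor control at 10 µM for full effect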
Sequence (O15297 whole entry, looked up): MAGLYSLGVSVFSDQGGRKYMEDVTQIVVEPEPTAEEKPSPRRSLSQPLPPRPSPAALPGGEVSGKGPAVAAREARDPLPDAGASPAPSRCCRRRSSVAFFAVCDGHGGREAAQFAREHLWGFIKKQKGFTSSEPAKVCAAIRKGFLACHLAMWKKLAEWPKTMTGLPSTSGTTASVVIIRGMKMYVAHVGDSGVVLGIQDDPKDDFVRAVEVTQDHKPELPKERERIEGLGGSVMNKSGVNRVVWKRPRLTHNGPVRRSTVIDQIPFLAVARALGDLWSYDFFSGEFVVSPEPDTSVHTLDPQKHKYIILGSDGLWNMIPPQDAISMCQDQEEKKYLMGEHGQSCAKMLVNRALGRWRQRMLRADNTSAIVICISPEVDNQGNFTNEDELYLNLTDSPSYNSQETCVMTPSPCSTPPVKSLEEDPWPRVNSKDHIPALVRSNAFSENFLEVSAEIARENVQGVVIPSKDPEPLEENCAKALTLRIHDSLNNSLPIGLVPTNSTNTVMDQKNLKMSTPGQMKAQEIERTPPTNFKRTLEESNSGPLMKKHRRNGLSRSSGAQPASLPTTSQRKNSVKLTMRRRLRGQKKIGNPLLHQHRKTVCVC
Method in brief: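 10 nM WIP1 preincubated with compounds 1 hr at room temperature in pH 7.5 Tris buffer with 30 mM MgCl2, 1 mM TCEP; 2 uM VEPPL-pS-QETFS phosphopeptide for 5 min, formic acid quench; dephosphorylated product quantified by RapidFire MS against labelled standard.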

Structure (SMILES) | activity change, negative = inhibition
CC1(C)OC[C@@H](COC(=O)CCc2ccc(OC[C@@H](O)CNCCNC(=O)N3CCOCC3)cc2)O1 | 2.56%
CC(C)(CO)[C@@H](O)C(=O)NCCCO | 5.1%
O=C(CCCN1CCC(O)(c2ccc(Br)cc2)CC1)c1ccc(F)cc1 | 9.34%
CCCCOc1ccc(C(=O)CCN2CCCCC2)cc1 | 10.7%
CC(=O)N/N=C/c1ccc([N+](=O)[O-])o1 | -10%
CN(C)C(=S)SC(=S)N(C)C | -6.4%
CCN(CCCc1ccccc1)CCCc1ccccc1 | 14.7%
Cc1onc(-c2c(Cl)cccc2Cl)c1C(=O)N[C@@H]1C(=O)N2[C@@H]1SC(C)(C)[C@@H]2C(=O)O | -25.2%
CC(=O)CC(c1ccc([N+](=O)[O-])cc1)c1c(O)c2ccccc2oc1=O (stereo not given) | -13.1%
O=C1OCCN1/N=C/c1ccc([N+](=O)[O-])o1 | -1.55%
CC(Cc1ccccc1)(NC(=O)CN)c1ccccc1 (stereo not given) | 24.1%
CCOC(=O)n1ccn(C)c1=S | -2.11%
CN1[C@@H]2CC[C@H]1CC(OC(=O)c1c[nH]c3ccccc13)C2 (stereo not given in full) | 9.05%
Cc1c(C(C)C)c(=O)n(-c2ccccc2)n1C | 15.4%
CCCCOc1ccc(OCCCN2CCOCC2)cc1 | 13.1%
COCc1c(C(C)C)nc(C(C)C)c(/C=C/[C@@H](O)C[C@@H](O)CC(=O)O)c1-c1ccc(F)cc1 | 26.8%
CCCCOc1cc(C(=O)NCCN(CC)CC)c2ccccc2n1 | 20.5%
COc1cc2c(cc1OC)C(C(C(=O)N(CCc1ccc(OC)c(OC)c1OC)CCc1ccc(OC)c(OC)c1OC)c1ccccc1)=NCC2 (stereo not given) | -11%

Structure (SMILES) | activity change, negative = inhibition
CN1CCCC(CC2c3ccccc3Sc3ccccc32)C1 (stereo not given) | 17%
NC(=O)CC[C@@H]1NC(=O)[C@H](Cc2ccccc2)NC(=O)[C@H](Cc2ccc(O)cc2)NC(=O)CCSSC[C@@H](C(=O)N2CCC[C@H]2C(=O)N[C@@H](CCCN=C(N)N)C(=O)NCC(N)=O)NC(=O)[C@H](CC(N)=O)NC1=O | 16.9%
CCN(CC)CCOC(=O)C(c1ccccc1)C1CCCCC1 (stereo not given) | 32.4%
O=C(OCC(O)CO)c1ccccc1Nc1ccnc2cc(Cl)ccc12 (stereo not given) | 3.39%
CC(Cc1cccc(C(F)(F)F)c1)NCCOC(=O)c1ccccc1 (stereo not given) | 26.5%
COC(=O)C1=C(C)NC(C)=C(C(=O)O[C@@H]2CCCN(Cc3ccccc3)C2)[C@@H]1c1cccc([N+](=O)[O-])c1 | -19.9%
CC1(C)O[C@@H]2[C@@H](CO[C@@]3(COS(N)(=O)=O)OC(C)(C)O[C@@H]23)O1 | 5.49%
C#C[C@]1(O)CC[C@H]2[C@@H]3CCc4cc(OC5CCCC5)ccc4[C@H]3CC[C@@]21C | 49.5%
O=C(O)CNC(=O)c1ccccc1 | 4.04%
Cc1nc2n(c(=O)c1CCN1CCC(c3noc4cc(F)ccc34)CC1)CCC[C@H]2O | 2.09% [at 26.6 µM]
CN=C(NC#N)Nc1ccc(C2=NNC(=O)CC2C)cc1 (stereo not given) | -8.44%
Cc1cc(=O)n(-c2ccccc2)n1C | -3.54%
Cc1cccn2c(=O)c(-c3nnn[nH]3)cnc12 | -10.2% [at 26.6 µM]
COc1c2occc2c(OC)c2c(=O)cc(C)oc12 | -4.39%
Cc1c2oc3c(C)ccc(C(=O)N[C@@H]4C(=O)N[C@H](C(C)C)C(=O)N5CCC[C@H]5C(=O)N(C)CC(=O)N(C)[C@@H](C(C)C)C(=O)O[C@@H]4C)c3nc-2c(C(=O)N[C@@H]2C(=O)N[C@H](C(C)C)C(=O)N3CCC[C@H]3C(=O)N(C)CC(=O)N(C)[C@@H](C(C)C)C(=O)O[C@@H]2C)c(N)c1=O (I: T[dV]P[Sar][NMeV] / II: T[dV]P[Sar][NMeV]; ester I:1-I:C, II:1-II:C; linker I:N-II:N via Actinocin(9to1)) | -22%
CN(C/C=C/c1ccccc1)Cc1cccc2ccccc12 | 13.9%
C[C@H](CCC(=O)O)[C@H]1CC[C@H]2[C@@H]3C(=O)C[C@@H]4CC(=O)CC[C@]4(C)[C@H]3CC(=O)[C@]12C | 2.95%
C=CCc1ccc(O)c(OC)c1 | 0%

target: Protein phosphatase 1D (Homo sapiens) (UniProt O15297); assay: Rhodamine-PBP qHTS Assay for Modulators of WT P53-Induced Phosphatase 1 (WIP1) (AID 1347425); conditions: recombinant WIP1, Rhodamine-PBP phosphate fluorescence, real-time; series mostly up to 57.5 µM; activity change, negative = inhibition: at the top concentration; also: % of control where 0% means no effect
Method in brief: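 5 nM WIP1 + 10 uM Rh-PBP, 50 mM Tris pH 7.5, 30 mM MgCl2, 1 mM TCEP, 0.1 mM EGTA, BSA; cpds pinned, 1 hr RT; + 10 uM phosphopeptide; fluorescence 1-min reads x 11 min; delta = f1 - f0.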

Structure (SMILES) | activity change, negative = inhibition
CC1(C)OC[C@@H](COC(=O)CCc2ccc(OC[C@@H](O)CNCCNC(=O)N3CCOCC3)cc2)O1 | -5.56%
CC(C)(CO)[C@@H](O)C(=O)NCCCO | 7.72%
O=C(CCCN1CCC(O)(c2ccc(Br)cc2)CC1)c1ccc(F)cc1 | 16.8%
CCCCOc1ccc(C(=O)CCN2CCCCC2)cc1 | 24.7%
CC(=O)N/N=C/c1ccc([N+](=O)[O-])o1 | 2.69%
CN(C)C(=S)SC(=S)N(C)C | 7.11%
CCN(CCCc1ccccc1)CCCc1ccccc1 | 15.1%
Cc1onc(-c2c(Cl)cccc2Cl)c1C(=O)N[C@@H]1C(=O)N2[C@@H]1SC(C)(C)[C@@H]2C(=O)O | -12.1%
CC(=O)CC(c1ccc([N+](=O)[O-])cc1)c1c(O)c2ccccc2oc1=O (stereo not given) | 0.386%
O=C1OCCN1/N=C/c1ccc([N+](=O)[O-])o1 | 2.7%
CC(Cc1ccccc1)(NC(=O)CN)c1ccccc1 (stereo not given) | 17.4%
CCOC(=O)n1ccn(C)c1=S | 3.24%
CN1[C@@H]2CC[C@H]1CC(OC(=O)c1c[nH]c3ccccc13)C2 (stereo not given in full) | 7.57%
Cc1c(C(C)C)c(=O)n(-c2ccccc2)n1C | 9.5%
CCCCOc1ccc(OCCCN2CCOCC2)cc1 | 8.57%
COCc1c(C(C)C)nc(C(C)C)c(/C=C/[C@@H](O)C[C@@H](O)CC(=O)O)c1-c1ccc(F)cc1 | -26.2%
CCCCOc1cc(C(=O)NCCN(CC)CC)c2ccccc2n1 | 7.42%
COc1cc2c(cc1OC)C(C(C(=O)N(CCc1ccc(OC)c(OC)c1OC)CCc1ccc(OC)c(OC)c1OC)c1ccccc1)=NCC2 (stereo not given) | -6.14%

Structure (SMILES) | activity change, negative = inhibition
CN1CCCC(CC2c3ccccc3Sc3ccccc32)C1 (stereo not given) | 31.1%
NC(=O)CC[C@@H]1NC(=O)[C@H](Cc2ccccc2)NC(=O)[C@H](Cc2ccc(O)cc2)NC(=O)CCSSC[C@@H](C(=O)N2CCC[C@H]2C(=O)N[C@@H](CCCN=C(N)N)C(=O)NCC(N)=O)NC(=O)[C@H](CC(N)=O)NC1=O | 11.8%
CCN(CC)CCOC(=O)C(c1ccccc1)C1CCCCC1 (stereo not given) | 21.1%
O=C(OCC(O)CO)c1ccccc1Nc1ccnc2cc(Cl)ccc12 (stereo not given) | 112%
CC(Cc1cccc(C(F)(F)F)c1)NCCOC(=O)c1ccccc1 (stereo not given) | 25.6%
COC(=O)C1=C(C)NC(C)=C(C(=O)O[C@@H]2CCCN(Cc3ccccc3)C2)[C@@H]1c1cccc([N+](=O)[O-])c1 | -17.6%
CC1(C)O[C@@H]2[C@@H](CO[C@@]3(COS(N)(=O)=O)OC(C)(C)O[C@@H]23)O1 | 10.7%
C#C[C@]1(O)CC[C@H]2[C@@H]3CCc4cc(OC5CCCC5)ccc4[C@H]3CC[C@@]21C | 23.3%
O=C(O)CNC(=O)c1ccccc1 | 15.2%
Cc1nc2n(c(=O)c1CCN1CCC(c3noc4cc(F)ccc34)CC1)CCC[C@H]2O | 12.2% [at 23.8 µM]
CN=C(NC#N)Nc1ccc(C2=NNC(=O)CC2C)cc1 (stereo not given) | 6.49%
Cc1cc(=O)n(-c2ccccc2)n1C | 0.541%
Cc1cccn2c(=O)c(-c3nnn[nH]3)cnc12 | 0.108% [at 23.8 µM]
COc1c2occc2c(OC)c2c(=O)cc(C)oc12 | 0.541%
Cc1c2oc3c(C)ccc(C(=O)N[C@@H]4C(=O)N[C@H](C(C)C)C(=O)N5CCC[C@H]5C(=O)N(C)CC(=O)N(C)[C@@H](C(C)C)C(=O)O[C@@H]4C)c3nc-2c(C(=O)N[C@@H]2C(=O)N[C@H](C(C)C)C(=O)N3CCC[C@H]3C(=O)N(C)CC(=O)N(C)[C@@H](C(C)C)C(=O)O[C@@H]2C)c(N)c1=O (I: T[dV]P[Sar][NMeV] / II: T[dV]P[Sar][NMeV]; ester I:1-I:C, II:1-II:C; linker I:N-II:N via Actinocin(9to1)) | 9.5%
CN(C/C=C/c1ccccc1)Cc1cccc2ccccc12 | -9.35%
C[C@H](CCC(=O)O)[C@H]1CC[C@H]2[C@@H]3C(=O)C[C@@H]4CC(=O)CC[C@]4(C)[C@H]3CC(=O)[C@]12C | 6.33%
C=CCc1ccc(O)c(OC)c1 | -5.79%
